Records with an inconclusive call do not appear. The source made the active and inactive calls. The call rests on the fitted dose curve; in most records, active means well fitted curve in the direction sought with a large enough effect in the signal ratio in the repeat runs (not every such curve was filed as active); inconclusive means weak or mixed curves, or a change in a side signal; inactive means no such curve, though single readings can be large or run the other way; the % refers to the signal ratio.

Outcome data for 40 compounds are collected here from PubChem BioAssay (Tox21).

A short description of the experiment: qHTS assay to identify small molecule agonists of the NFkB signaling pathway (AID 1159509). The note with it: NFkB-bla ME-180 cells, beta-lactamase FRET ratio, 5 h; series mostly up to 61 µM. An excerpt:
National Center for Advancing Translational Sciences [NCATS]
NIH Chemical Genomics Center [NCGC]
U.S. Environmental Protection Agency [EPA]
National Institutes of Environmental Health Sciences [NIEHS]
National Toxicology Program [NTP]
U.S. Food and Drug Administration [FDA]
Transcription factors and their stimulated target gene expression play pivotal roles across many cellular processes including responses to environmental stimuli. Proper regulation of associated pathways is critical to maintain cell health and function. Constitutive activation of transcription factor pathways has been implicated in tumors as it may block cellular functions such as apoptosis and lead to invasion and metastasis. One important transcription factor that stimulates gene expression in response to cytokines, UV radiation, and other stimuli is nuclear factor-kappa B (NFkB). To measure activation of the NFkB pathway, the CellSensor NFkB-bla ME-180 cell line (Life Technologies, Carlsbad, CA) that stably expresses beta-lactamase reporter gene under the regulation of a NF-kB response element was used. This assay allows measurement of the NFkB pathway activity induced by compounds in a ME-180 cell line. This system quantitates NF-kB activity using a FRET-based assay system where beta-lactamase expression disrupts FRET, allowing for fluorescent measurement of activity. This cell line has been used to screen the Tox21 10K compound library and to identify compounds that induce the NFkB pathway activity.
Tox21 Assay Protocol Summary:
NFkB-bla ME-180 cells were dispensed at 2,000 cells/6 uL of assay medium per well into black wall/clear-bottom 1536-well plates using a Multidrop Combi (ThermoFisher Scientific, Waltham, MA) dispenser. After the assay plates were incubated at 37 C and 5% CO2 for an overnight, 23 nL of compounds dissolved in DMSO, positive controls or DMSO only was transferred to the assay plate by a Pintool station (Kalypsys, San Diego, CA). The assay plates were incubated at 37 C and 5% CO2 for 5 hr. One uL of LiveBLAzer B/G FRET substrate (Life Technologies) was added using a Flying Reagent Dispenser (Aurora Discovery, San Diego, CA) and the plates were incubated at room temperature for 1.5 hr. Fluorescence intensity (405 nm excitation, 460 nm and 530 nm emissions) was measured using an Envision plate reader (PerkinElmer, Shelton, CT).
As to `CC(C)(C)CC(C)(C)N`, the outcome was inactive.

As to `C=C(C)C1CC=C(C)C(O)C1` (stereo not given), the outcome was inactive.

`N#CC1(O)CCCCC1`: the result was inactive.

For the compound `CC(C)CCOC(=O)CC(C)C`, the result was inactive.

Take `CCCCCCC(CCCCCCCCCCC(=O)OCC(COC(C)=O)OC(C)=O)OC(C)=O` (stereo not given): the outcome was inactive.

With `COC[C@H](c1ccc(C(F)(F)F)cc1)N1CCN(C2(C)CCN(C(=O)c3c(C)ncnc3C)CC2)C[C@H]1C`, the outcome was inactive.

As to `Cc1c(F)cc2c(=O)c(C(=O)O)cn3c2c1CCC3C` (stereo not given), the result was inactive.

Take `NCCNC(=O)c1ccc(Cl)cn1`: the outcome was inactive.

In the case of `[O-][N+](=Nc1ccccc1)c1ccccc1`, the outcome was inactive.

`OCc1ccccn1`: the result was inactive.

For `CCCCC=O`, the result was inactive.

For `CC1CCN(CCCC(=O)c2ccc(F)cc2)CC1`, the outcome was inactive.

Consider `CNc1ncnc2nc[nH]c12`, for which the result was inactive.

`C=C(C)C(=O)OCCC(C)OC(=O)C(=C)C` (stereo not given): the outcome was inactive.

Turning to `CC(C)COC(=O)C(C)C`, the result was inactive.

As to `NC1CCN(c2cccc(Cl)n2)CC1`, the outcome was inactive.

For the compound `O=C(O)/C=C/c1ccc(Cn2ccnc2)cc1`, the result was inactive.

Turning to `CN(C)CCOC(c1ccc(Cl)cc1)c1ccccn1` (stereo not given), the outcome was inactive.

In the case of `CCC(C)OC(=O)N1CCCCC1CCO` (stereo not given), the outcome was inactive.

On to `O=C(O)CCNC(=O)c1ccc(N=Nc2ccc(O)c(C(=O)O)c2)cc1`, for which the result was inactive.

As for `NC(CS)C(=O)O` (stereo not given), the result was inactive.

In the case of `O=[N+]([O-])c1ccc(Oc2ccc([N+](=O)[O-])cc2)cc1`, the outcome was inactive.

Take `CCCCc1ccc(N)cc1`: the result was inactive.

For the compound `CNC(=O)c1c(I)c(NC(=O)CCCCC(=O)Nc2c(I)c(C(=O)O)c(I)c(C(=O)NC)c2I)c(I)c(C(=O)O)c1I`, the outcome was inactive.

On to `OC[C@H]1O[C@@H]2O[C@H]3[C@H](O)[C@@H](O)[C@@H](O[C@H]4[C@H](O)[C@@H](O)[C@@H](O[C@H]5[C@H](O)[C@@H](O)[C@@H](O[C@H]6[C@H](O)[C@@H](O)[C@@H](O[C@H]7[C@H](O)[C@@H](O)[C@@H](O[C@H]8[C@H](O)[C@@H](O)[C@@H](O[C@H]9[C@H](O)[C@@H](O)[C@@H](O[C@H]1[C@H](O)[C@H]2O)O[C@@H]9CO)O[C@@H]8CO)O[C@@H]7CO)O[C@@H]6CO)O[C@@H]5CO)O[C@@H]4CO)O[C@@H]3CO`, for which the result was inactive.

Take `CCN1CCN(c2cc3c(cc2F)c(=O)c(C(=O)O)cn3C2CC2)CC1`: the outcome was inactive.

`COc1cc(C(=O)N2CCOCC2)cc(OC)c1OC`: the outcome was inactive.

For the compound `CN(C)C(=O)Nc1ccccc1`, the result was inactive.

As for `CN(C)N=Nc1ccccc1`, the result was inactive.

For the compound `C=CCOc1nc(OCC=C)nc(OCC=C)n1`, the outcome was inactive.

As to `CC(C)[N+](C)(C)CC(O)COc1cccc2ccccc12` (stereo not given), the outcome was inactive.

Regarding `CCC(=O)/C=C/c1ccc(OC)cc1`, the outcome was inactive.

Consider `O=C(O)c1ccc[n+]([O-])c1`, for which the outcome was inactive.

Consider `COC(=O)C1=C(C)NC(C)=C(C(=O)OCC(C)=O)C1c1ccccc1[N+](=O)[O-]` (stereo not given), for which the outcome was inactive.

For the compound `c1ccc(CCCc2ccccn2)cc1`, the outcome was inactive.

On to `O=[N+]([O-])c1ccc(CCO)cc1`, for which the outcome was inactive.

For the compound `Cc1ccc(N)cc1[N+](=O)[O-]`, the result was inactive.

As to `N#CCN(CC#N)CCN(CC#N)CC#N`, the outcome was inactive.

For the compound `O=C1CC2(CCCC2)CC(=O)N1`, the result was inactive.

Turning to `Nc1ncnc2c1ncn2Cc1c(F)cccc1Cl`, the outcome was inactive.
